Where a name gives a salt, the structure may show the parent alone.
Columns and labels:
Conditions in all cases: 20 µM
[1] = system: Salmonella enterica typhimurium; test: growth AUC normalised to DMSO control (fraction of control); higher = less growth inhibition, active = hit call of the paper
How it was run: (§1)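 Pathogens were passaged twice under anaerobic conditions, then inoculated into pre-reduced mGAM plates at a starting OD578 of 0.01, with compound at 20 μM and 1% DMSO, and sealed with breathable membranes. For Haemophilus parainfluenzae, the medium was supplemented with hemin and NAD. OD578 was read every hour for 24 h in three biological replicates. Growth-curve AUC was calculated by the trapezoidal rule up to the exponential-to-stationary transition and normalised to DMSO controls on the same plate.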

[2] = system: Shigella flexneri; test: as above
How it was run: as §1

[3] = system: Vibrio cholerae; test: as above
How it was run: as §1

[4] = system: Yersinia pseudotuberculosis; test: as above
How it was run: as §1

[5] = system: P. vulgatus RND KO; test: growth AUC normalised to DMSO control (median) (fraction of control); higher = less growth inhibition, active = hit call of the paper
How it was run: (§2)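 After two overnight anaerobic passages, strains were inoculated at OD578 0.01 into mGAM in 96-well plates containing approved-drug library compounds at 20 μM and 1% DMSO. Growth was followed by reading OD578 hourly for 24 h within an anaerobic incubator. Area under the curve, taken by the trapezoidal rule up to the start of stationary phase, was normalised to same-plate vehicle wells, and the median of three biological replicates is listed.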

[6] = system: P. vulgatus WT; test: as above
How it was run: as §2

[7] = system: S. enterica typhimurium WT; test: as above
How it was run: as §2

[8] = system: S. enterica typhimurium tolC KO; test: as above
How it was run: as §2

Measured: growth AUC normalised to DMSO control
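For growth AUC normalised to DMSO control (median) in this document: active when median AUC fell below 0.1.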

Nc1nc(=O)c2c([nH]1)NC[C@@H](CNc1ccc(C(=O)N[C@@H](CCC(=O)O)C(=O)O)cc1)N2C=O [Folinic acid calcium salt]
inactive: [1] 1 | [2] 0.999 | [3] 1.01 | [4] 1 | [5] 1.01 | [6] 1.04 | [7] 1 | [8] 1

C#C[C@]1(O)CC[C@H]2[C@@H]3CCC4=CCCC[C@@H]4[C@H]3CC[C@@]21C [Lynestrenol]
inactive: [1] 0.997 | [2] 0.973 | [3] 1.01 | [4] 0.972 | [5] 0.945 | [6] 0.976 | [7] 1.02 | [8] 1

CC=C(C)C(=O)OC1C(OC(C)=O)C2(CO)C(O)CC3(C)C(=CCC4C5(C)CCC(OC6OC(C(=O)O)C(OC7OC(CO)C(O)C(O)C7O)C(O)C6OC6OC(CO)C(O)C(O)C6O)C(C)(CO)C5CCC43C)C2CC1(C)C (stereo not drawn) [Beta-Escin]
inactive: [1] 0.997 | [2] 1 | [3] 0.995 | [4] 0.999 | [5] 0.998 | [6] 0.981 | [7] 0.977 | [8] 1

CO/N=C(\C(=O)N[C@@H]1C(=O)N2C(C(=O)O)=C(C[N+]3(C)CCCC3)CS[C@H]12)c1csc(N)n1 [Cefepime hydrochloride]
active: [1] 0.00376 | [2] 0.0351 | [3] 0.178 | [4] 0.049 | [5] 0.0104 | [6] 0.0103 | [7] 0.00386 | [8] 0.00189

CNC(=C[N+](=O)[O-])NCCSCc1csc(CN(C)C)n1 [Nizatidine]
inactive: [1] 0.998 | [2] 0.989 | [3] 0.997 | [4] 1 | [5] 1.03 | [6] 1.04 | [7] 1.02 | [8] 0.989

CCN1CCC[C@H]1CNC(=O)c1c(O)c(Cl)cc(Cl)c1OC [Raclopride]
inactive: [1] 1 | [2] 0.983 | [3] 0.985 | [4] 0.951 | [5] 1.04 | [6] 1.04 | [7] 0.994 | [8] 1

CCN(CC)CCNC(=O)c1cc(Br)c(N)cc1OC [Bromopride]
inactive: [1] 1.01 | [2] 1.01 | [3] 1.01 | [4] 1 | [5] 1 | [6] 1.01 | [7] 1.01 | [8] 1.01

O=C(CCCCC(=O)Nc1c(I)cc(I)c(C(=O)O)c1I)Nc1c(I)cc(I)c(C(=O)O)c1I [Iodipamide]
inactive: [1] 0.986 | [2] 0.998 | [3] 0.995 | [4] 1 | [5] 1.01 | [6] 1 | [7] 0.999 | [8] 1.01

O=C(O)c1cc(-c2ccc(F)cc2F)ccc1O [Diflunisal]
inactive: [1] 0.983 | [2] 0.997 | [3] 0.899 | [4] 0.984 | [5] 0.999 | [6] 1.07 | [7] 0.973 | [8] 0.943

OC(CCN1CCCCC1)(c1ccccc1)c1ccccc1 [Pridinol methanesulfonate salt]
inactive: [1] 0.993 | [2] 1.02 | [3] 1.07 | [4] 0.988 | [5] 0.963 | [6] 0.953 | [7] 0.991 | [8] 0.994

CN(C)CCOC(=O)COc1ccc(Cl)cc1 [Meclofenoxate hydrochloride]
inactive: [1] 0.977 | [2] 0.942 | [3] 0.977 | [4] 0.935 | [5] 0.996 | [6] 0.985 | [7] 1.01 | [8] 0.995

N[C@@H](Cc1cc(I)c(Oc2cc(I)c(O)c(I)c2)c(I)c1)C(=O)O [(L) Thyroxine]
inactive: [1] 1.01 | [2] 1.02 | [3] 1.03 | [4] 1.02 | [5] 0.994 | [6] 1.06 | [7] 1.02 | [8] 0.983

CN(C)[C@@H]1C(=O)C(C(N)=O)=C(O)[C@@]2(O)C(=O)C3=C(O)c4c(O)ccc(Cl)c4[C@@H](O)[C@H]3C[C@@H]12 [Demeclocycline hydrochloride]
active: [1] 0.00255 | [2] 0.0177 | [3] 0.056 | [4] 0.0357 | [5] 0.015 | [6] 0.0137 | [7] 0.00782 | [8] 0.00561

O=C(O)Cc1ccccc1Nc1c(Cl)cccc1Cl [Diclofenac sodium]
inactive: [1] 0.975 | [2] 0.957 | [3] 0.973 | [4] 0.982 | [5] 0.95 | [6] 0.964 | [7] 1 | [8] 0.997

CC1(C)O[C@@H]2C[C@H]3[C@@H]4C[C@H](F)C5=CC(=O)CC[C@]5(C)[C@H]4[C@@H](O)C[C@]3(C)[C@]2(C(=O)CO)O1 [Flurandrenolide]
inactive: [1] 1 | [2] 1.01 | [3] 1.03 | [4] 0.996 | [5] 1.06 | [6] 1.07 | [7] 0.996 | [8] 0.986

CC[C@H](C)C(=O)O[C@H]1CCC=C2C=C[C@H](C)[C@H](CC[C@@H]3C[C@@H](O)CC(=O)O3)[C@H]21 [Mevastatin]
inactive: [1] 1 | [2] 1.01 | [3] 1.02 | [4] 0.974 | [5] 0.952 | [6] 0.989 | [7] 1.01 | [8] 0.922

CC(CN1c2ccccc2Sc2ccccc21)N(C)C (configuration not stated) [Promethazine hydrochloride]
inactive: [1] 0.983 | [2] 1.03 | [3] 0.961 | [4] 0.957 | [5] 0.718 | [6] 0.682 | [7] 1 | [8] 0.98

NC[C@@H]1O[C@H](O[C@H]2[C@@H](O)[C@H](O[C@@H]3[C@@H](O)[C@H](N)C[C@H](N)[C@H]3O[C@H]3O[C@H](CO)[C@@H](O)[C@H](O)[C@H]3N)O[C@@H]2CO)[C@H](N)[C@@H](O)[C@@H]1O [Paromomycin sulfate]
inactive: [1] 1.01 | [2] 0.993 | [3] 1.01 | [4] 0.997 | [5] 1 | [6] 0.991 | [7] 1 | [8] 1

Nc1ccc(S(=O)(=O)Nc2nccs2)cc1 [Sulfathiazole]
inactive: [1] 1.02 | [2] 1 | [3] 1.01 | [4] 1.01 | [5] 0.995 | [6] 1.01 | [7] 0.985 | [8] 0.974

O=C1CC2(CCCC2)CC(=O)N1CCCCN1CCN(c2ncccn2)CC1 [Buspirone hydrochloride]
inactive: [1] 1.01 | [2] 1.08 | [3] 1.04 | [4] 1 | [5] 1.12 | [6] 1.11 | [7] 0.986 | [8] 0.979

CN(C)CCCC1(c2ccc(F)cc2)OCc2cc(C#N)ccc21 (configuration not stated) [Citalopram hydrobromide]
inactive: [1] 0.998 | [2] 0.994 | [3] 1 | [4] 1.01 | [5] 1.02 | [6] 0.982 | [7] 1 | [8] 0.991

NS(=O)(=O)c1cc(Cl)c(Cl)c(S(N)(=O)=O)c1 [Dichlorphenamide]
inactive: [1] 1.01 | [2] 1.06 | [3] 1.07 | [4] 1.02 | [5] 1.05 | [6] 1.04 | [7] 0.995 | [8] 1.01

CC(COc1ccccc1)NC(C)C(O)c1ccc(O)cc1 (configuration not stated) [Isoxsuprine hydrochloride]
inactive: [1] 0.979 | [2] 0.989 | [3] 1 | [4] 0.989 | [5] 1.02 | [6] 1.01 | [7] 0.998 | [8] 1

CN(C)CC/C=C1/c2ccccc2Sc2ccc(Cl)cc21 [Chlorprothixene hydrochloride]
active: [3] 0.817
inactive: [1] 0.997 | [2] 0.988 | [4] 0.996 | [5] 0.904 | [6] 0.887 | [7] 0.999 | [8] 0.912

COC(=O)Nc1nc2cc(C(=O)c3ccccc3)ccc2[nH]1 [Mebendazole]
inactive: [1] 0.975 | [2] 0.975 | [3] 0.951 | [4] 0.996 | [5] 0.998 | [6] 0.991 | [7] 0.998 | [8] 0.989

COC(=O)C1=C(C)NC(C)=C(C(=O)OC(C)C)C1c1cccc2nonc12 (configuration not stated) [Isradipine]
inactive: [1] 1.01 | [2] 1.02 | [3] 1.02 | [4] 1 | [5] 1.02 | [6] 1.05 | [7] 1.02 | [8] 0.979

OC(CCN1CCCC1)(c1ccccc1)C1CCCCC1 (configuration not stated) [Procyclidine hydrochloride]
inactive: [1] 0.975 | [2] 0.953 | [3] 0.937 | [4] 0.984 | [5] 0.96 | [6] 0.941 | [7] 1.01 | [8] 0.983

N=C(N)NCC1COC2(CCCCC2)O1 (configuration not stated) [Guanadrel sulfate]
inactive: [1] 0.979 | [2] 0.964 | [3] 0.983 | [4] 0.985 | [5] 0.965 | [6] 0.969 | [7] 0.994 | [8] 0.99

NS(=O)(=O)c1cc2c(cc1Cl)N=CNS2(=O)=O [Chlorothiazide]
inactive: [1] 1.01 | [2] 0.998 | [3] 1.02 | [4] 1.01 | [5] 1.03 | [6] 1.07 | [7] 1.01 | [8] 1.01
